# About 7,900 targets were measured; listed, in parts, are those with a hit and a random draw of the rest. About 0.6% of all pairs of compound and target were hits. Values without a mark were called inactive.
# Assays:
# Assay in all cases: log2 fold change, soluble protein after heating vs DMSO (PISA); higher = thermal stabilisation; K562 cells, 10 uM, 30 min; active = over 0.2 and 3.5 SD of the protein, either way, in both replicates (recomputed)
# [1] = compound: C#Cc1cccc(Nc2ncnc3cc(OCCOC)c(OCCOC)cc23)c1 [erlotinib]
# Procedure, shortened: (§1)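 Soluble protein was defined as the supernatant after 21,000xg for 90 min. It came from K562 cells at 2×10^6 cells/mL given 10 μM compound for 30 min, heated in aliquots for 3 min across 48°C-58°C, pooled, and extracted in PBS with 0.5% NP-40 at 4°C, and was quantified by TMTpro 16plex LC-MS/MS with equalised channel sums. Thermal stability against control samples, from duplicates, is reported as log2 fold change.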
# [2] = compound: C/C(=N\NC(=O)C1=CC(=CC=C1)S(=O)(=O)N2CCOCC2)/C3=C(C=CC(=C3)Cl)O
# Procedure, shortened: as §1
# [3] = compound: C1=CC(=C(C=C1Cl)C2=NC3=NC=CN=C3C(=N2)NC4=CC=NC=C4)F
# Procedure, shortened: as §1
# [4] = compound: C1=CC(=CC=C1C2=NC3=C(N2)C=C(C=C3)C(=O)N)OC4=CC=C(C=C4)Cl
# Procedure, shortened: as §1
# [5] = compound: C1=CC2=C(C=CC(=C2)/C=C\3/C(=O)NC(=NCC4=CC=CS4)S3)N=C1
# Procedure, shortened: as §1
# [6] = compound: C1=CC2=NC=CN=C2C=C1/C=C/3\C(=O)NC(=O)S3
# Procedure, shortened: as §1
# [7] = compound: C1=CC=C(C=C1)C2=NC(=C(N2)C3=CC=NC=C3)C4=CC(=C(C=C4)Cl)O
# Procedure, shortened: as §1
# [8] = compound: C1=CC=C2C(=C1)C3=NNC4=CC=CC(=C43)C2=O
# Procedure, shortened: as §1
# [9] = compound: C1CCN(C1)C(=O)NC2=CC=CC(=C2)NC3=NC=C(C(=N3)NCCC4=CN=CN4)Br
# Procedure, shortened: as §1
# [10] = compound: C1CN(CCC1(CC2=CC=C(C=C2)Cl)N)C3=NC=NC4=C3C=CN4
# Procedure, shortened: as §1
# [11] = compound: C1COCCN1CCN2C3=CC=CC=C3N=C2NC(=O)C4=CC(=CC=C4)[N+](=O)[O-] [IRAK-1-4 Inhibitor I]
# Procedure, shortened: as §1
# [12] = compound: C=CC(=O)N1CCC[C@@H](n2nc(-c3ccc(Oc4ccccc4)cc3)c3c(N)ncnc32)C1 [ibrutinib]
# Procedure, shortened: as §1
# [13] = compound: CC(=O)c1cnc2ccc(-c3cc(Cl)c(O)c(Cl)c3)nc2c1N[C@H]1CC[C@H](CN(C)C)CC1
# Procedure, shortened: as §1
# [14] = compound: CC(C)(C)Cn1c(N)nc2ccc(-c3[nH]c(C(C)(C)C)nc3-c3ccc(F)cc3)nc21 [ralimetinib]
# Procedure, shortened: as §1
# [15] = compound: CC(C)(O)CC(=O)NCCn1ccc2ncnc(Nc3ccc(Oc4cccc(C(F)(F)F)c4)c(Cl)c3)c21
# Procedure, shortened: as §1
# [16] = compound: CC(C)C1=C2N=C(C=C(N2N=C1)NCC3=CC=CC=C3)NCCCCCCN
# Procedure, shortened: as §1
# [17] = compound: CC(C)C[C@@H](C=O)NC(=O)[C@H](CC(C)C)NC(=O)[C@H](CC(C)C)NC(=O)OCc1ccccc1
# Procedure, shortened: as §1
# [18] = compound: CC(C)N(C[C@H]1O[C@@H](n2cnc3c(N)ncnc32)[C@H](O)[C@@H]1O)[C@H]1C[C@@H](CCc2nc3cc(C(C)(C)C)ccc3[nH]2)C1 [pinometostat]
# Procedure, shortened: as §1
# [19] = compound: CC1=C(C(CC(=O)N1)C2=CC=C(C=C2)C(F)(F)F)C(=O)NC3=C(C=C4C(=C3)C=NN4)F
# Procedure, shortened: as §1
# [20] = compound: CC1=C(C2=C(C=C1)C(=O)C3=CC=CC=C3N2CCCN)C
# Procedure, shortened: as §1
# Sequence of UniProt Q96EV8 (Q96EV8 whole entry, looked up): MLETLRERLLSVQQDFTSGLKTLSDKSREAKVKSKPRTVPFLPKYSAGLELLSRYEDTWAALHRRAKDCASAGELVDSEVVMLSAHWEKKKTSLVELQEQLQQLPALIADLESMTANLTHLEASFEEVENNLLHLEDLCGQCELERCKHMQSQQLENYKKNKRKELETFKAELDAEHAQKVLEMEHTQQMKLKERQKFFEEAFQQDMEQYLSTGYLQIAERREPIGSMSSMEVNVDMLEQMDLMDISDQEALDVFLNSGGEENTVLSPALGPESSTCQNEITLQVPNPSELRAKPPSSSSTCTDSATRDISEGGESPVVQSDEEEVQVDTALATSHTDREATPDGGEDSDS
# Sequence of UniProt Q8N6R0 (Q8N6R0 whole entry, looked up): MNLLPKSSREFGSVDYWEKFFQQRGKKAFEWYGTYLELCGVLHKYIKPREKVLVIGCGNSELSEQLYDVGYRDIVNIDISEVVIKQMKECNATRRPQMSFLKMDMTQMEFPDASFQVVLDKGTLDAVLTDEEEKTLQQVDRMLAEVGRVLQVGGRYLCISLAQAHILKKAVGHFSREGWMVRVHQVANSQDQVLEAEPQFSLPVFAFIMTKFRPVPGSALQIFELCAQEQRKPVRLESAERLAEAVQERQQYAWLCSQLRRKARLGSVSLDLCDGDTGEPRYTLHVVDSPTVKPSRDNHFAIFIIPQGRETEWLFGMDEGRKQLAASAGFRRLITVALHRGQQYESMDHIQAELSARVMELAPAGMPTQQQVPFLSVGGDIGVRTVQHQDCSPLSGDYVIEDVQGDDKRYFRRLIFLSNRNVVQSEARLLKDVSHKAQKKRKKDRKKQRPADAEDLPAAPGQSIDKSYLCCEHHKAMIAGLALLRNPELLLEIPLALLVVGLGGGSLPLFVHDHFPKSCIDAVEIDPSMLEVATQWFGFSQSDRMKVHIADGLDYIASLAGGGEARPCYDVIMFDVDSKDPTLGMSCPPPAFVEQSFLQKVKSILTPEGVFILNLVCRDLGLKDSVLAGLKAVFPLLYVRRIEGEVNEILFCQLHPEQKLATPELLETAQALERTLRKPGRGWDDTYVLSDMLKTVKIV
# Sequence of UniProt P13498 (P13498 whole entry, looked up): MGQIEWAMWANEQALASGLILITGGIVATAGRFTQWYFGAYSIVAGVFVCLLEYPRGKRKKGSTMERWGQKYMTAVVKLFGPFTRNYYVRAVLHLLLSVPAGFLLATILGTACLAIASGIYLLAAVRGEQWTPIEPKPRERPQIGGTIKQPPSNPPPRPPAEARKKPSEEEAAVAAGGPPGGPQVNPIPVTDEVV
# Sequence of UniProt P06730 (P06730 whole entry, looked up): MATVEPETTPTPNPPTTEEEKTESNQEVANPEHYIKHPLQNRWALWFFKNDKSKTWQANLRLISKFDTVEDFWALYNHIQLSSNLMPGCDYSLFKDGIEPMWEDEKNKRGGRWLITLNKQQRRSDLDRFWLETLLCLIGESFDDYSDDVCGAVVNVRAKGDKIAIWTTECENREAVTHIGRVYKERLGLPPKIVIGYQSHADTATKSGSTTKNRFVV
# Sequence of UniProt P98173 (P98173 whole entry, looked up): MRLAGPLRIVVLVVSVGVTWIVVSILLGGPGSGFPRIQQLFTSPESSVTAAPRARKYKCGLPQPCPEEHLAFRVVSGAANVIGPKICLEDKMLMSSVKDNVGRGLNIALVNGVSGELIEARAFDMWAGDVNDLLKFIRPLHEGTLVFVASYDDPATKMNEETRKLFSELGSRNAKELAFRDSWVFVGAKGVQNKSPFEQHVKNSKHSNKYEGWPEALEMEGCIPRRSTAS
# Sequence of UniProt P41091 (P41091 whole entry, looked up): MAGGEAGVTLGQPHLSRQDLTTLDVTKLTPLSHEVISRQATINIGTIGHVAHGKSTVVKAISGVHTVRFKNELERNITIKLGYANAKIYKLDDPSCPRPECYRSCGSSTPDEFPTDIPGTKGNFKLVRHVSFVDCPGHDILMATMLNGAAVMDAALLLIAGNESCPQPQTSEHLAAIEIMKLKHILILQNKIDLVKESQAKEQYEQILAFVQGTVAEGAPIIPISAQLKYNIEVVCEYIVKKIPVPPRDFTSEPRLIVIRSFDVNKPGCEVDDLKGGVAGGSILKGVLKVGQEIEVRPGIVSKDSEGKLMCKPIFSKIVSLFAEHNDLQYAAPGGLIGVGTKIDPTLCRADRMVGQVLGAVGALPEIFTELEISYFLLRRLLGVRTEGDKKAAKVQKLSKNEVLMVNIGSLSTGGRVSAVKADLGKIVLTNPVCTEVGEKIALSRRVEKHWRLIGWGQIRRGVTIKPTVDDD
# Sequence of UniProt O75477 (O75477 whole entry, looked up): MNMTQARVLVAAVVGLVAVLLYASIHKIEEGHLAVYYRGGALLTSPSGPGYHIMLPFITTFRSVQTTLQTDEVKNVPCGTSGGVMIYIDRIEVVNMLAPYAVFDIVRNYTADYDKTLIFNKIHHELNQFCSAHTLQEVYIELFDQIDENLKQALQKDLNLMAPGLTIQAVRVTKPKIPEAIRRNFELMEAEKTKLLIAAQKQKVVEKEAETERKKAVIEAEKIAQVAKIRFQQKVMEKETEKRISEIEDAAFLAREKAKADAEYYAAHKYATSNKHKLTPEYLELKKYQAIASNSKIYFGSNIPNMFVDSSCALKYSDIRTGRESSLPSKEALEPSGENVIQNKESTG
# Sequence of UniProt Q96G46 (Q96G46 whole entry, looked up): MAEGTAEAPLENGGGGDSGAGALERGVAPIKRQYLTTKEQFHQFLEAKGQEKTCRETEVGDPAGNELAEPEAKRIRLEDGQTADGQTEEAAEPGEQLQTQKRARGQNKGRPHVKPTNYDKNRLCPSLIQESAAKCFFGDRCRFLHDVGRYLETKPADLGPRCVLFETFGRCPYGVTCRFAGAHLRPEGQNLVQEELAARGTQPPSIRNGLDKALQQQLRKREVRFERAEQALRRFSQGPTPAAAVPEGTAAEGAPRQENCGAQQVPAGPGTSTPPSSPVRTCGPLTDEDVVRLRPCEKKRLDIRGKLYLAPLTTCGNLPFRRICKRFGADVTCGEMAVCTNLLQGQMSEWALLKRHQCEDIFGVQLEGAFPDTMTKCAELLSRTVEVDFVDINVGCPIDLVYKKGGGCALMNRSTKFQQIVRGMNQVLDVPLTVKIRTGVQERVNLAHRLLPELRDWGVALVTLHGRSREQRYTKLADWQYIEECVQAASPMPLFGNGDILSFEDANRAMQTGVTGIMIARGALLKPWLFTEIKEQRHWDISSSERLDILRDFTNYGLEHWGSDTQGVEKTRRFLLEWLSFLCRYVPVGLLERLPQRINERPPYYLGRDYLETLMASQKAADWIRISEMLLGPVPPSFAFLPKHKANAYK
# Sequence of UniProt Q9Y5Q0 (Q9Y5Q0 whole entry, looked up): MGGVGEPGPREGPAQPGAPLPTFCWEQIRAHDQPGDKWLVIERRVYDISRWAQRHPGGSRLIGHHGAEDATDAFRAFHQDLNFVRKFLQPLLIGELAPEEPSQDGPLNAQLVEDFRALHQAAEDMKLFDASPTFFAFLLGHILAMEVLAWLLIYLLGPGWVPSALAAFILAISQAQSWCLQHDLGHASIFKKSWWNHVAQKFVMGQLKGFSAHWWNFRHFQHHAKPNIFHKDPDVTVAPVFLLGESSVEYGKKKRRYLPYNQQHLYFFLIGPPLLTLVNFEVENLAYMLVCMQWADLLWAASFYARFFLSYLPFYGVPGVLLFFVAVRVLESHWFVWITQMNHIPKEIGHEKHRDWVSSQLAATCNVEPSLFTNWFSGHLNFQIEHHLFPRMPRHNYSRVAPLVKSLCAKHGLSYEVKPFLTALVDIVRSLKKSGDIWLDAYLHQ
# Sequence of UniProt Q9H2U1 (Q9H2U1 whole entry, looked up): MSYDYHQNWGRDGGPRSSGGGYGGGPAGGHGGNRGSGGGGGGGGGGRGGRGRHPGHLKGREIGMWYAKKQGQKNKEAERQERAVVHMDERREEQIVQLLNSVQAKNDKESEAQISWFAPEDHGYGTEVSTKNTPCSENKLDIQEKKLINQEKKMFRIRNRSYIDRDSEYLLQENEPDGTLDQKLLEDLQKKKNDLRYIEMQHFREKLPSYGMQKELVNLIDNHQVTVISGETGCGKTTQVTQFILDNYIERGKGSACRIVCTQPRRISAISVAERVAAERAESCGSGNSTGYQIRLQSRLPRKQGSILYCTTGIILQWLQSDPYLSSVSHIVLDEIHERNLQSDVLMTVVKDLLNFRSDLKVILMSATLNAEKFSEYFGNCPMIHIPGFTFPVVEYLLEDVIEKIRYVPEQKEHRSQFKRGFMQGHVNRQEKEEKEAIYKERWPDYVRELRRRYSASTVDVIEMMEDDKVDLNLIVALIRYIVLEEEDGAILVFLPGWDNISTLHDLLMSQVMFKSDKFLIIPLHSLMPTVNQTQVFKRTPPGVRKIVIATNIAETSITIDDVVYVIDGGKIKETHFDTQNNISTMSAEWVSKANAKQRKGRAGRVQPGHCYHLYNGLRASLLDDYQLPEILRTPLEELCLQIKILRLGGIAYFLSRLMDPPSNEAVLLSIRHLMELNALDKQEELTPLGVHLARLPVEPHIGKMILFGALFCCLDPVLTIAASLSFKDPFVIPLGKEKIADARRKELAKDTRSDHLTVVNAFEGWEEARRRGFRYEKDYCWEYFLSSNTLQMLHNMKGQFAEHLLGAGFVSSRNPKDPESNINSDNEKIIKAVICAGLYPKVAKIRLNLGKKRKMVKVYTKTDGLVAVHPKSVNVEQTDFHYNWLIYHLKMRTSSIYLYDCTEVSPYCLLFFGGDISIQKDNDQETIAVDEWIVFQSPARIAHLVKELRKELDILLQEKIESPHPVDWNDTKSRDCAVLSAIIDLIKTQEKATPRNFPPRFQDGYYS
# Sequence of UniProt P07711 (P07711 whole entry, looked up): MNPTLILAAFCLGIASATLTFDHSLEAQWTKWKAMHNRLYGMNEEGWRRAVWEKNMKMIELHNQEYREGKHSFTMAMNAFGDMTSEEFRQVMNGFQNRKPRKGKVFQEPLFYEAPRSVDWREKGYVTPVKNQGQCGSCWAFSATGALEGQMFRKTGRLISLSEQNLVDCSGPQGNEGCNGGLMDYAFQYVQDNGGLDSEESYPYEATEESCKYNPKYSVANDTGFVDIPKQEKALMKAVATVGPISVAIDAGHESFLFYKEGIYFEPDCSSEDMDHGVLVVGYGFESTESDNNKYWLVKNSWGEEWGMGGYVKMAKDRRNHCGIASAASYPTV
Target,log2 fold change [1],log2 fold change [2],log2 fold change [3],log2 fold change [4],log2 fold change [5],log2 fold change [6],log2 fold change [7],log2 fold change [8],log2 fold change [9],log2 fold change [10],log2 fold change [11],log2 fold change [12],log2 fold change [13],log2 fold change [14],log2 fold change [15],log2 fold change [16],log2 fold change [17],log2 fold change [18],log2 fold change [19],log2 fold change [20]
EIF2S3 (UniProt P41091),-0.028,-0.041,-0.18,-0.004,-0.023,-0.006,-0.037,0.015,-0.023,-0.06,-0.126,0.021,-0.004,0.061,0.05,0.052,0.075,0.077,0.005,0.195
ERLIN1 (UniProt O75477),-0.081,0.013,-0.097,-0.001,-0.015,-0.011,-0.006,-0.047,0.008,-0.124,-0.073,-0.06,0.105,0.054,-0.018,-0.269 (active),-0.007,0.098,0.012,0.068
DUS3L (UniProt Q96G46),-0.073,0.025,0.118,0.059,0.016,0.037,0.042,-0.001,-0.043,0.078,0,0.008,-0.031,0.042,-0.043,0.062,-0.055,-0.022,-0.001,-0.005
DNAH11 (UniProt Q96DT5),-0.252,-0.237,0.001,0.085,0.012,-0.023,-0.28,-0.001,0.125,0.119,0.038,0.103,0.126,-0.285,0.047,-0.001,0.041,-0.019,-0.012,-0.137
FAM3A (UniProt P98173),-0.064,0.118,-0.067,0.029,0.059,0.082,0.083,-0.05,-0.044,0.059,-0.028,-0.011,0.028,0.023,-0.028,-0.07,0.047,0.007,0.018,0.088
CYFIP1 (UniProt Q7L576),-0.016,0.066,0.07,0.018,0.002,0.026,0.003,-0.016,0.005,0.059,-0.001,-0.019,-0.07,-0.013,-0.056,-0.042,-0.013,0.001,0.009,0.026
DNAJC7 (UniProt Q99615),0.02,0.065,0.061,-0.002,0.014,0.024,0.013,0.023,0.005,-0.043,-0.041,-0.012,-0.007,-0.014,-0.022,-0.117,0.023,-0.034,-0.003,0.04
FADS3 (UniProt Q9Y5Q0),0.03,-0.005,0.104,0.017,0.064,0.058,0.04,0.001,-0.055,0.05,0.029,0.018,-0.031,-0.064,-0.121,-0.011,0.102,0.038,-0.033,0.054
ERCC6 (UniProt Q03468),-0.036,0.06,0.028,-0.063,-0.096,-0.224,-0.052,0.003,-0.065,0.106,0.05,-0.079,0.11,0.05,-0.094,-0.015,0.018,-0.078,0.157,-0.041
EIF4E isoform 2 (UniProt P06730),0.084,-0.035,0.056,-0.073,0.01,0.168,0.074,0.152,0.181,0.146,0.066,0.089,0.308,-0.071,-0.016,0.114,0.012,-0.057,-0.024,0.027
CTSL (UniProt P07711),-0.005,-0.173,-0.036,-0.022,-0.203,0.019,-0.002,-0.041,-0.023,0.005,0.068,0.009,0.099,0.022,-0.014,-0.412 (active),0.098,-0.006,-0.01,-0.031
EEF1AKNMT (UniProt Q8N6R0),0.063,0.15,0.008,-0.022,0.114,0.013,0.091,0.058,0.023,-0.061,-0.081,-0.116,-0.026,0.141,-0.097,-0.199,0.127,0.354 (active),-0.029,0.13
EXTL2 (UniProt Q9UBQ6),0.051,0.018,-0.129,0.04,0.016,0.037,-0.031,0.062,-0.092,-0.119,-0.018,0.019,-0.073,-0.061,0.062,0.01,0.041,0,0.021,0.12
DHX36 (UniProt Q9H2U1),-0.089,0.013,-0.08,0.031,-0.072,0.011,0.044,-0.023,0.047,-0.066,-0.053,0.014,0.001,0.111,0.009,-0.025,0.056,0.153,0.031,-0.206
DTNBP1 (UniProt Q96EV8),0.016,0.028,0.038,0.03,0.028,-0.038,-0.043,-0.043,-0.009,0.002,0.069,-0.025,0.038,-0.136,-0.058,-0.009,-0.029,-0.044,-0.01,0.092
CYBA (UniProt P13498),-0.075,0.096,-0.005,0.025,0.042,0.032,0.03,-0.072,-0.012,-0.005,0.044,0.024,-0.024,-0.041,-0.152,-0.43 (active),0.121,-0.036,-0.018,-0.026
